This is part of a sample that, as a whole, favours compounds with a hit. Of some 83,000 tested, about 20% had one in any assay.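 How to read the values: 0–100, growth inhibition (40 = 60% inhibited); 0, no net growth; -100 to 0, cell death (-40 = 40% of starting cells died; -100 = all dead).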 Values without a mark were called inactive. Activity calls are given as the source filed them. Rule for the calls: active = growth percent below 10; inactive = the rest.
How the values were obtained:
Assay in all cases: NCI-60 one-dose screen, 48 h (100 = growth as untreated, 0 = no growth, -100 = all killed)
Settings in all cases: 10 µM unless noted
[1] = system: DU-145 prostate
[2] = system: K-562 leukemia
[3] = system: MALME-3M melanoma
[4] = system: MDA-MB-231 breast
[5] = system: RXF 393 renal
[6] = system: SF-268 CNS
[7] = system: SF-295 CNS
[8] = system: SF-539 CNS
[9] = system: UACC-257 melanoma
[10] = system: M14 melanoma

| Compound | growth [1] | growth [2] | growth [3] | growth [4] | growth [5] | growth [6] | growth [7] | growth [8] | growth [9] | growth [10] |
| --- | --- | --- | --- | --- | --- | --- | --- | --- | --- | --- |
| C/C(=C\c1ccn(-c2ccc(N)cc2C(F)(F)F)n1)[C@@H]1C[C@@H]2O[C@]2(C)CCC[C@H](C)[C@H](O)[C@@H](C)C(=O)C(C)(C)[C@@H](O)CC(=O)O1 | -14.1% (active) | 6.1% (active) | 39.9% | 16.4% | 9.23% (active) | 22.5% | 2.39% (active) | 3.05% (active) | 37.9% | -12.6% (active) |
| CCOc1ccc(/C=C/[N+](=O)[O-])cc1 | 99.3% | 69% | 106% | 92.8% | 16.9% | 98.9% | 82.5% | 39% | 85.5% | 54.5% |
| N/C(=N\N=C\c1ccc(-c2ccccc2)cc1)N[N+](=O)[O-] | 33.4% | 14.9% | 43.7% | 66.5% | -4.68% (active) | 49.1% | 7.55% (active) | 9.43% (active) | 65.3% | 25.8% |
| CC(=O)O[C@H](C[C@H](C(C)C)N(C)C(=O)[C@@H](NC(=O)[C@H]1CCCCN1C)C(C)C)c1nc(C(=O)N[C@@H](Cc2ccccc2)C[C@H](C)C(=O)O)c(C(C)C)s1 | -0.791% (active) | 6.34% (active) | 64.9% | 12.9% | 44.1% | 27.7% | -0.193% (active) | -10.7% (active) | 41.5% | 4.52% (active) |
| CC(C)OC(=O)[C@H](C)NP(=O)(Oc1ccccc1)C1CCCN(O)C1=O (stereo not given in full) | 98.1% | 94.2% | 43.6% | 92.3% | 57.2% | 93.9% | 95.6% | 87.7% | 93.8% | 66.5% |
| C=C1C(=O)O[C@H]2[C@H]1CC/C(COC(=O)C(=O)c1cn(Cc3ccccc3)c3ccccc13)=C\CC[C@@]1(C)O[C@@H]21 | -54.1% (active) | 5.58% (active) | -41.7% (active) | -57.2% (active) | -90.2% (active) | -57.5% (active) | 18.8% | -51.3% (active) | -65.4% (active) | -66% (active) |
| O=C(CC1(O)C(=O)Nc2ccccc21)c1ccc(C(=O)NCC2CCC3(CC2)OOC2(CCCCC2)OO3)cc1 (stereo not given) | 76.3% | 39.6% | 56.1% | 67% | 98.1% | 82% | 76.2% | 81% | 67.1% | 85.7% |
| Cn1cc(-c2csc(-c3cn(CCCCN4CCCCC4)c4ccccc34)n2)c2cccnc21 | 21% | -57.8% (active) | -66.9% (active) | -63.5% (active) | -84.5% (active) | 1.24% (active) | -18% (active) | -73.2% (active) | -67.3% (active) | -80.3% (active) |
| CC(C)(NC(=O)O[C@@H]1CN2CCC1CC2)c1csc(-c2ccc(F)cc2)n1 | 112% | 94.5% | 97.1% | 102% | 105% | 88.7% | 101% | 95.3% | 102% | 84.9% |
| N#Cc1c(Br)n(C2OC(CO)C(O)C2O)c2ncnc(N)c12 (stereo not given) | 17.8% | 20.8% | 108% | 97.1% | 13.8% | 55% | 87.5% | 102% | 80.3% | 60% |
| Fc1ccc(N2COOC3(OOC2)C2CC4CC(C2)CC3C4)cc1 | 90.8% | 26.7% | 106% | 95.5% | 115% | 91.5% | 87.5% | 82.5% | 89.6% | 89.5% |
| COc1ccc(C/C(C)=C(\c2ccc(OCCN3CCOCC3)cc2)c2ccc(OC(=O)Cc3ccccc3)cc2)cc1 | 9.74% (active) | -24.7% (active) | -79.5% (active) | -48.4% (active) | -83.3% (active) | -21.3% (active) | -57.6% (active) | -85.4% (active) | -89.2% (active) | -66.9% (active) |
| Oc1c(O)c(Cl)c(Cl)c(Cl)c1Cl | 47.5% | 24.2% | 64.7% | 44.8% | 7.31% (active) | 24.2% | 9.55% (active) | 20.9% | -9.22% (active) | 39.6% |
| CC[C@H](C)[C@H](NC(=O)[C@H]1CCCCN1C)C(=O)N(C)[C@H](CC(=O)c1nc(C(=O)N[C@@H](Cc2ccccc2)C[C@H](C)C(=O)O)cs1)C(C)C | 106% | 32.2% | 67.1% | 88% | 87.1% | 84.2% | 87.4% | 75.8% | 74% | 57.9% |
| C[Se]C(=O)c1ccccc1OC(C)=O | 76.9% | 74.8% | 68.7% | 68.3% | 11.7% | 18.3% | 48.6% | 50.3% | 49.1% | 20.8% |
| CCC[CH2][Sn]([CH2]CCC)([CH2]CCC)[O]c1ccc(Cl)cc1Cl | -99.4% (active) | -65% (active) | -61.5% (active) | -78.2% (active) | -96.2% (active) | -91% (active) | -37% (active) | -83.4% (active) | -88.8% (active) | -83.9% (active) |
| COc1cc(C=Nc2cccc(Br)c2)ccc1N(CCCl)CCCl | 87.6% | 88.4% | 128% | 91.2% | 2.86% (active) | 80.3% | 44.4% | 67.9% | 96.6% | 94% |
| Cn1cc(-c2csc(-c3cn(CCN4CCOCC4)c4ccc(F)cc34)n2)c2cccnc21 | 40.1% | 9.34% (active) | 53% | 35.1% | 71% | 41.7% | 29.2% | 61.5% | 71% | 8.08% (active) |
| COc1cccc(/C=C/[N+](=O)[O-])c1 | -2.85% (active) | 7.02% (active) | 89.8% | 87.6% | -60.7% (active) | 78.2% | 84.3% | 50.8% | 83.1% | 12.3% |
| COc1ccc(S(=O)(=O)Nc2c(/C=C\c3cc(OC)c(OC)c(OC)c3)ccc(OC)c2O)cc1OC | -10.2% (active) | 17.2% | 69.2% | 1.41% (active) | 24.6% | 23.7% | 12% | -14.6% (active) | 58.5% | 9.05% (active) |
| CC[C@H](NC(=O)[C@H]1CCCCN1C)C(=O)N(C)[C@H](C[C@@H](OC(C)=O)c1nc(C(=O)N[C@@H](Cc2ccccc2)C[C@H](C)C(=O)O)cs1)C(C)C | 0.513% (active) | 6.94% (active) | 76% | 9.34% (active) | 43.2% | 30.2% | 0.548% (active) | -12.1% (active) | 52.9% | -10.4% (active) |
| O=C1C2C(C(=O)[N]1[Hg][c]1ccccc1)C1(Cl)C(Cl)=C(Cl)C2(Cl)C1(Cl)Cl (stereo not given) | -86.6% (active) | 4.39% (active) | -78.4% (active) | -2.38% (active) | -98.6% (active) | -66.4% (active) | 67.8% | 10.3% | -67.8% (active) | -82.3% (active) |
| C[S+]1C=Cc2ccccc2C1c1ccc(Cl)cc1 (stereo not given) | 99.8% | 78.8% | 103% | 103% | 74.8% | 47.1% | 68% | 104% | 92.5% | 83.6% |
| c1ccc(CSC(c2ccccc2)c2ccccc2)cc1 | 121% | 105% | 110% | 119% | 119% | 112% | 114% | 105% | 105% | 99.1% |
| COC(=O)[C@@]1(C)CC[C@]2(C)CC[C@]3(C)C4=CC=C5C(=CC(=O)C(O)=C5C)[C@]4(C)CC[C@@]3(C)[C@@H]2C1 | -96.7% (active) | -54.4% (active) | -87.3% (active) | -93.4% (active) | -84% (active) | -83.2% (active) | -91.8% (active) | -99.6% (active) | -88.3% (active) | -94% (active) |
| CC[C@H](C)[C@H](NC(=O)[C@H]1CCCCN1C)C(=O)N(C)[C@H](C[C@@H](O)c1nc(C(=O)N[C@@H](Cc2ccccc2)C[C@H](C)C(=O)O)cs1)C(C)C | 112% | 42.1% | 77.6% | 95.2% | 96.9% | 88.2% | 90.6% | 83.6% | 76.1% | 64.5% |

From PubChem BioAssay (NCI)
